Test results taken from PubChem BioAssay AID652057 (Broad Institute, 2013).
The whole screen tested about 1,400 compounds, of which about 1,000 (71%) were called active. No rule for the calls is given here. So high a share suggests a set chosen from earlier hits. The list is a sample of the results. Potency and affinity values are given separately.

Test: blockers of HIV-1 envelope-mediated cell-cell fusion – cherry-pick, dose response (AID 652057)
Details: HeLa-JRFL Env/CEM21 cell fusion, luciferase; series mostly up to 35 µM; activity change, negative = inhibition: at the top concentration

Activity change, negative = inhibition, inactive:
O=C(C[C@@H]1C[C@H]2c3cc(NC(=O)Nc4ccccc4)ccc3O[C@H]2[C@H](CO)O1)NCc1cccnc1 -1.52%, O=C(NCc1cccnc1)c1c[nH]c2cc3c(cc2c1=O)OCCO3 47.4%, COc1cc(CSc2nnnn2-c2ccc(C)cc2)cc(OC)c1OC -1.13%, c1ccc2c(c1)ncn2CCCCOc1ccc2c(c1)CCC2 1.92% [at 16 µM], Cc1ccc(Cn2ncc3c(N4CCN(Cc5ccc(Cl)cc5)CC4)ncnc32)cc1 -11.6%, COc1ccc(C)cc1NC(=O)CCNS(=O)(=O)c1ccc2c(c1)CC(C)N2C(C)=O (stereo not given) -12.8%, CCOC(=O)C1CCN(C(=O)c2ccc3c(c2)C(=O)N(c2ccccc2C)C3=O)CC1 35.1%, COc1ccc(OCC(=O)Nc2ccccc2N2CCCCC2)cc1 39.9%, OCC[C@@H]1C[C@@H](O)[C@H](O)[C@]2(OCc3ccccc32)O1 -4.52%, Cc1ccc(Cn2ncc3c(N4CCN(c5ccc(C)cc5)CC4)ncnc32)cc1 35%, c1ccc2c(c1)CCN(c1ncnc3c1[nH]c1ccccc13)C2 2.06%, CC(=O)c1ccc(S(=O)(=O)N2CCN(c3nc4c(C)c(C)ccc4cc3C#N)CC2)cc1 -11.1%, O=C(C[C@H]1C[C@@H]2c3cc(NC(=O)C4CCC4)ccc3O[C@@H]2[C@@H](CO)O1)NCC(F)(F)F 9.8%, CC(=O)C1=C(C)NC(=S)NC1c1ccccc1 (stereo not given) 13.6%, CCOC(=O)C1CCCN(Cc2nc(N)nc(Nc3ccc(OC)cc3)n2)C1 (stereo not given) -0.574%, COC(=O)[C@@]1(Cc2ccc(F)cc2)[C@H]2c3cc(C(=O)N(C)C)n(CCO)c3C[C@H]2CN1C(=O)c1ccccc1 13.3%, N#CCSc1nnc(-c2sc3ccccc3c2Cl)o1 -11.7%, CO[C@H]1CN(C)C(=O)c2cc(NS(=O)(=O)c3ccc(Cl)cc3)ccc2OC[C@@H](C)N(C)C[C@@H]1C 19.1%, CO[C@H]1CN(C)C(=O)c2cc(NC(C)=O)ccc2OC[C@@H](C)N(Cc2nccs2)C[C@H]1C 20.8%, CCNC(=O)C[C@@H]1CC[C@@H]2[C@H](COC[C@@H](O)CN2C(=O)c2ccccn2)O1 -7.64%, CS(=O)(=O)Nc1ccc2c(c1)[C@H]1C[C@H](CC(=O)NCc3ccc(-c4ccccc4)cc3)O[C@H](CO)[C@H]1O2 -12.4%, CN(C)C(=O)C[C@@H]1C[C@H]2c3cc(NS(=O)(=O)c4ccc(F)cc4)ccc3O[C@H]2[C@H](CO)O1 37.5%, CCCNC(=O)C[C@H]1C[C@H]2c3cc(NC(=O)Cc4ccncc4)ccc3O[C@H]2[C@H](CO)O1 0.858%, CS(=O)(=O)Nc1ccc2c(c1)[C@H]1C[C@@H](CC(=O)NCCN3CCCCC3)O[C@@H](CO)[C@H]1O2 18.3%, CN(C)C(=O)C[C@H]1C[C@@H]2c3cc(NS(=O)(=O)c4ccc(F)cc4)ccc3O[C@@H]2[C@@H](CO)O1 14.9%, COCCNC(=O)C[C@@H]1C[C@H]2c3cc(N(C)C)ccc3O[C@H]2[C@@H](CO)O1 14.4% [at 16 µM], CCCNC(=O)C[C@@H]1C[C@@H]2c3cc(NC(=O)Cc4ccncc4)ccc3O[C@@H]2[C@H](CO)O1 5.24%, O=C(C[C@@H]1C[C@@H]2c3cc(NC(=O)c4ccc5c(c4)OCO5)ccc3O[C@@H]2[C@@H](CO)O1)NCc1ccc(Oc2ccccc2)cc1 -9.82% [at 30 µM], CS(=O)(=O)Nc1ccc2c(c1)[C@H]1C[C@H](CC(=O)N3CCc4ccccc4C3)O[C@H](CO)[C@H]1O2 4.05%, O=C(C[C@@H]1C[C@@H]2c3cc(NC(=O)C4CCC4)ccc3O[C@@H]2[C@@H](CO)O1)NCc1ccc2c(c1)OCO2 -14.9%, O=C(C[C@H]1C[C@@H]2c3cc(NC(=O)C4CCOCC4)ccc3O[C@@H]2[C@H](CO)O1)NCc1ccccc1 -0.474%, O=C(C[C@@H]1C[C@H]2c3cc(NC(=O)C4CCOCC4)ccc3O[C@H]2[C@@H](CO)O1)NCc1ccccc1 6.66%, COC(=O)C[C@@H]1C[C@H]2c3cc(NS(=O)(=O)c4cccc(OC)c4)ccc3O[C@H]2[C@@H](CO)O1 53.6%, CS(=O)(=O)Nc1ccc2c(c1)[C@@H]1C[C@@H](CC(=O)N3CCc4ccccc4C3)O[C@H](CO)[C@@H]1O2 16.9%, O=C(C[C@@H]1C[C@@H]2c3cc(NC(=O)Nc4ccccc4)ccc3O[C@@H]2[C@@H](CO)O1)NCc1ccccc1 12.8% [at 30 µM], O=C(C[C@H]1C[C@@H]2c3cc(NC(=O)Nc4ccc(F)cc4)ccc3O[C@@H]2[C@@H](CO)O1)NCC1CC1 -7.22%, O=C(C[C@H]1C[C@H]2c3cc(NS(=O)(=O)c4ccc(F)cc4)ccc3O[C@H]2[C@@H](CO)O1)NCc1ccccc1F 27.6%, CN(C)C(=O)C[C@@H]1C[C@@H]2c3cc(NS(=O)(=O)c4ccc(F)cc4)ccc3O[C@@H]2[C@@H](CO)O1 28%, O=C(C[C@@H]1C[C@@H]2c3cc(NS(=O)(=O)c4ccc(F)cc4)ccc3O[C@@H]2[C@H](CO)O1)NCc1ccccc1F -1.08%, O=C(C[C@@H]1C[C@H]2c3cc(NC(=O)Nc4ccc(F)cc4)ccc3O[C@H]2[C@H](CO)O1)NCC1CC1 38.6%, Cc1cc(C(=O)N2CCC(C(=O)O)CC2)c(C(F)(F)F)o1 -13.1%, Cc1cc(Nc2cccc(C(F)(F)F)c2)cc(=O)n1-c1cccc(C(F)(F)F)c1 -4.17%, CCc1nnc(NC(=O)[C@@H](NC(=O)c2cccc(S(=O)(=O)N(CC)CC)c2)C(C)C)s1 -4.25%, CCN(CC)S(=O)(=O)c1cccc(NC(=O)c2ccc(-n3nc(C)cc3C)cc2)c1 -21.6%, O=C(Nc1cccc(C(F)(F)F)c1)c1ccc(Cn2cc(Br)cn2)o1 -20.7%, O=C(C[C@H]1C[C@H]2c3cc(NC(=O)C4CCC4)ccc3O[C@H]2[C@@H](CO)O1)NCc1ccc2c(c1)OCO2 7.29% [at 30 µM], CN(C)CCCNC(=O)[C@H]1[C@H](CO)[C@H]2Cn3c(ccc(C4=CCCC4)c3=O)[C@H]2N1CCC(F)(F)F 23.1%, O=C(NCc1cccc(F)c1)[C@@H]1[C@@H](CO)[C@@H]2Cn3c(ccc(-c4cccnc4)c3=O)[C@H]1N2CC1CC1 5.3%, Cc1cc(C)c(CN2CCN(C(=O)Cn3ccc(NC(=O)OCc4ccccc4)nc3=O)CC2)c(C)c1 -21.1%, CCCNC(=O)C[C@@H]1C[C@@H]2c3cc(NC(=O)CN(C)C)ccc3O[C@@H]2[C@H](CO)O1 1.88%
